Screens deposited in PubChem BioAssay by National Center for Advancing Translational Sciences (NCATS).
Vaccinia Venus – inhibitors of vaccinia virus (Venus reporter) | Vaccinia virus Venus reporter expression, fluorescence | Potency, µM (doses to about 36.5 µM), for the others: at the top dose activity change, negative = inhibition, usual class: inhibitors | 0.46% of 330,000 active | AID 720580; calls by dose curve; tested in A549 cells; further: potency means the concentration at half of the fitted maximal effect; nearly all actives have a fitted effect of over 30% in size
VACV mCherry inh – vaccinia inhibition (mCherry reporter); Potency, µM (top dose mostly 36.5 µM), inactives show at the highest dose activity change, negative = inhibition, usual class: inhibitors; 0.63% of 310,000 active; AID 720579; Vaccinia virus mCherry reporter infection, fluorescence; calls by dose curve; tested in A549 cells; further: potency means the concentration at half of the fitted maximal effect; nearly all actives have a fitted effect of over 35% in size
MARV entry inh – blocks Marburg virus binding to or entry into cells | Marburg virus pseudotyped entry inhibition, cell reporter | Potency, µM (highest dose often 37.8 µM), inactives show top-dose activity change, negative = inhibition, usual class: inhibitors | 1.8% of 300,000 active | AID 540276; calls by dose curve; tested in HEK293 cells; further: potency means the concentration at half of the fitted maximal effect
LASV entry inh – inhibitors of Lassa virus binding or cell entry; Lassa virus pseudotype entry inhibition, cell reporter; 1.2% of 300,000 active; Potency, µM (top dose mostly 37.9 µM), without a hit: top-dose activity change, negative = inhibition, most hits filed as inhibitors; calls by dose curve; tested in HEK293 cells; further: potency means the concentration at half of the fitted maximal effect; nearly all actives have a fitted effect of over 50% in size
HCMV antiviral – blocks human cytomegalovirus replication. HFF cells, HCMV-luciferase reporter, 72 h; active compounds read low. activity change, negative = inhibition, % at 57.5 µM. 4.5% of 410,000 active. AID 1259415; in the data active means activity change below about -60%; inconclusive means no clear call, values can overlap the other calls; inactive means above about -39%
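Human foreskin fibroblasts infected with luciferase-reporter HCMV at MOI 1 PFU/cell, compounds at two doses. Luciferase measured 72 h post infection; normalized to buffer-only basal and Salinomycin (10uM) controls.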
HCV inhibitor – HCV inhibition | Huh7.5.1 HCVcc-Cre infection, luciferase reporter, 44 h | AID 651820 | 3.4% of 340,000 active | Potency, µM (doses to about 41.8 µM), for the others: at the highest dose activity change, negative = inhibition, hits mostly inhibitors; active means well fitted inhibition curve with a large enough effect; inconclusive means small, poorly fitted or top-dose-only effect, or another doubt; inactive means no such curve, though single readings can be large or run the other way; further: potency means the concentration at half of the fitted maximal effect
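HCVcc-Cre virus at an moi near 0.5 was added right after compound to cells cultured 4 h from seeding (1,000 cells/well). Luciferase activity was determined 44 h later, 15 min after substrate addition at RT.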
Starred values were filed as active, the others as inactive; i = inactive; ? = inconclusive; · = no result given; + = active, no number; [ ] = another dose, or the depositor's remark. Shown are actives, neighbours in structure and some others; about 7.8% of the full set was active somewhere. On the % scale 0 is the no-effect control and ±100 the full control effect.

SMILES | Vaccinia Venus | VACV mCherry inh | MARV entry inh | LASV entry inh | HCMV antiviral | HCV inhibitor
CN(C(=O)COC(=O)/C=C/c1cccc([N+](=O)[O-])c1)C1CCS(=O)(=O)C1 (configuration not stated) | 2.82µM* | 1.78µM* | 3.55µM* | -12.5% | -32.1 | -6.0%
O=C(NCCc1cccs1)C1CC(c2cccc(F)c2)=NO1 (configuration not stated) | -19.1% | i | · | · | -11.7 | 3.55µM*
CCc1cccc(NC(=O)COC(=O)c2ccccc2OCc2ccccc2Br)c1 | 12.6µM* | ? | · | · | · | ·
C[C@@H]1COc2cc(F)ccc2S(=O)(=O)N1 | · | · | · | -6.9%[46.1 µM] | · | ·
COCCCNCCOCCOc1ccc(Cl)cc1C(C)(C)C | ? | ? | 5.8µM* | ? | ? | ?
Cc1cccc(NC(=O)CSc2nc3ccccc3nc2N2CCC(C)CC2)c1 | 10.1% | ? | 1.12µM* | ? | -88.0* | ·
Cc1ccc(NC(=O)c2ccc(N/N=C/c3cccc(O)c3)c([N+](=O)[O-])c2)cc1 | ? | i | ? | ? | -87.3* | ?
O=C(CC1C(=O)NCCN1Cc1cccc(Oc2ccccc2)c1)NCCc1ccccn1 (configuration not stated) | -26.0% | -11.6% | ? | 6.31µM* | 23.1 | -22.1%
Cc1cccnc1NC(=O)c1sc2ccccc2c1Cl | -19.9% | -4.6% | ? | ? | 44.6 | 8.9%
CC1=CC(C)(C)NC(=S)N1c1cccc2ccccc12 | -21.3% | · | -12.8% | -0.7% | -100.3* | 26.0%
CCN(CC)C(=O)CSc1n[nH]c(=O)n1CCc1ccccc1 | -2.5% | i | 3.2%[46.1 µM] | 2.7% | 38.7 | 13.5%
Cc1cc(=O)[nH]c2nnc(SCc3ccc(Cl)c(Cl)c3)n12 | -19.8% | -6.6% | · | -10.8%[46.1 µM] | 57.8 | ·
O=C(CN1CCCC1)N/N=C/c1c(O)ccc2ccccc12 | · | · | · | · | 33.4 | 7.94µM*
CN1CCCN=C1COC(=O)[C@@](O)(c1ccccc1)C1CCCCC1 | · | · | -5.6% | · | · | ·
COc1ccc(-c2cn(-c3ccc(Br)cc3)c3[n+]2CCS3)cc1 | -17.8% | -10.2% | -25.4% | -4.6% | -90.2* | -24.5%
C[C@@H]1C=CCC(=O)N[C@@H](c2ccc3ccccc3c2)[C@H](C)C=CCC(=O)N[C@@H]1c1ccc2ccccc2c1 | · | · | 2.66µM* | · | · | ·
NC(=O)c1nsc(C(=O)N(c2ccccc2F)C(C(=O)NCc2ccccc2)c2ccc(O)cc2)c1N (configuration not stated) | -13.5% | -18.0% | -21.6%[46.1 µM] | · | -8.3 | ?
Cc1cc(NC(=O)CSCC(=O)Nc2ccc(C)c(C)c2)no1 | · | · | · | · | + | -7.1%
CCN1C[C@@H]2[C@@H]3C(=O)N(Cc4ccccc4)C(=O)[C@@H]3[C@](Cc3ccccc3)(C1=O)N2C(=O)c1ccccc1 | -10.7% | i | · | · | -7.5 | 20.0%
CCCS(=O)(=O)NC(=O)C1(C)CCCN(C(=O)c2c(-c3ccccc3)noc2C)C1 (configuration not stated) | -4.2% | 0.0% | · | · | -63.0* | ·
Cc1cc(NC(=O)CSc2nnc(-c3ccccc3)c(-c3ccccc3)n2)no1 | -19.5% | -22.5% | ? | ? | -62.1* | ?
CCOC(=O)c1cc2c(=O)n3cccc(C)c3nc2n(CC(C)C)c1=NC(=O)c1ccco1 | -8.1% | ? | -10.7%[46.1 µM] | 2.5%[46.1 µM] | 7.6 | ?
COc1cccc(/C=N/Nc2ccccc2C(=O)O)c1O | · | · | · | · | -79.8* | 16.4%
NC(c1ccccc1)c1csc(NC(=O)Nc2cccc(Cl)c2)n1 (configuration not stated) | 10µM* | i | · | · | 22.3 | ·
Cc1ccc(F)cc1CNC(=O)c1sc2ncnc(NCC3CCCO3)c2c1C (configuration not stated) | -18.2% | i | · | · | · | ·
SMILES | Vaccinia Venus | VACV mCherry inh | MARV entry inh | LASV entry inh | HCMV antiviral | HCV inhibitor
O=C(Nc1ccc(Cl)c(C(F)(F)F)c1)c1ccncc1 | -14.4% | -12.7% | ? | ? | -5.1 | -22.2%
Nc1ncnc2c1ncn2C1OC(CO)C(O)C1N (configuration not stated) | -3.1% | -0.2% | · | · | -6.0 | 5.8%
CCSc1nc2c([nH]c3ccccc32)c(=O)n1-c1cccc(OC)c1 | -14.4% | -15.1% | · | ? | -63.2* | ·
COc1ncccc1C(=O)N1CCOc2ccc(C(O)C(c3ccccc3)c3ccccc3)cc2C1 (configuration not stated) | -13.8% | -19.0% | · | · | · | ·
CCOC(=O)C1=C[C@@H](C(C)(C)C)N(S(=O)(=O)c2ccc(C)cc2)[C@H]1c1cccc(Cl)c1 | -0.1% | 12.7% | · | · | -87.9* | ·
Cc1cnc(-n2ncc(C(=O)NCCc3ccncc3)c2-c2cccs2)nc1-c1ccc(F)cc1 | -19.2% | -3.4% | · | · | · | ·
